Measured values: PubChem BioAssay (EPA / NIEHS)
The source made the active and inactive calls. How the source made its calls: active means hit-call score of the fitted dose curve at least 0.9, where 1 is the maximum; inactive means score below 0.9.

Legend:
Conditions in all cases: mRNA level, 48 h; actives raise or lower the signal
[1] = read-out: Cytochrome P450 4A22 (Homo sapiens) (UniProt Q5TCH4); test: LTEA_HepaRG_CYP4A22: Life Technologies and Expression Analysis (LTEA) Assay for Cytochrome P450 4A22 (CYP4A22) using HepaRG (AID 2283495)
Outline: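 Gene expression measured by qRT-PCR against three housekeeping genes (ACTB, GAPDH, POLR2A), with gain or loss fitted relative to 0.5% DMSO vehicle. HepaRG cultures received 48 h chemical treatment, top concentration 100 uM, half-log steps, duplicate wells.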

[2] = read-out: Cytochrome P450 7A1 (Homo sapiens) (UniProt P22680); test: LTEA_HepaRG_CYP7A1: Life Technologies and Expression Analysis (LTEA) Assay for Cytochrome P450 7A1 (CYP7A1) using HepaRG (AID 2283496)
Outline: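 HepaRG, 48 h exposure, 8-pt half-log series from 100 uM, 0.5% DMSO vehicle, duplicates. Readout: TaqMan qRT-PCR mRNA vs three housekeeping genes; bidirectional curve fit against DMSO baseline.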

[3] = read-out: Glutathione S-Transferase (GSTA2), GSTA2 (gene 2939); test: LTEA_HepaRG_GSTA2: Life Technologies and Expression Analysis (LTEA) Assay for Glutathione S-Transferase (GSTA2) using HepaRG (AID 2283497)
Outline: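 qRT-PCR readout of GSTA2 transcript, normalized to three housekeeping genes, fitted bidirectionally against 0.5% DMSO baseline. Differentiated HepaRG cells received compound for 48 h at 8 concentrations (top 100 uM, half-log steps).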

[4] = read-out: Glutamate-cysteine ligase catalytic (GCLC), GCLC (gene 2729); test: LTEA_HepaRG_GCLC: Life Technologies and Expression Analysis (LTEA) Assay for Glutamate-cysteine ligase catalytic (GCLC) using HepaRG (AID 2283498)
Outline: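 HepaRG, 48 h exposure, 8-pt half-log series from 100 uM, 0.5% DMSO vehicle; TaqMan qRT-PCR for GCLC mRNA, housekeeping-normalized; bidirectional curve fit vs DMSO baseline.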

[5] = read-out: growth arrest and DNA damage 45 (GADD45G), GADD45G (gene 10912); test: LTEA_HepaRG_GADD45G: Life Technologies and Expression Analysis (LTEA) Assay for growth arrest and DNA damage 45 (GADD45G) using HepaRG (AID 2283499)
Outline: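 GADD45G transcript level by qRT-PCR (housekeeping-normalized: ACTB, GAPDH, POLR2A) after 48 h chemical treatment of a single HepaRG lot in serum-free induction medium; eight-point half-log series up to 100 uM in 0.5% DMSO, duplicates, up- or down-regulation scored.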

[6] = read-out: Glutamate-cysteine ligase regulatory (GCLM), GCLM (gene 2730); test: LTEA_HepaRG_GCLM: Life Technologies and Expression Analysis (LTEA) Assay for Glutamate-cysteine ligase regulatory (GCLM) using HepaRG (AID 2283500)
Outline: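 Endpoint is GCLM transcript level by qRT-PCR, normalized to three housekeeping genes, after 48 h chemical exposure of human HepaRG cells (0.5% DMSO vehicle, top 100 uM, half-log dilutions). Fitting was bidirectional relative to DMSO.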

[7] = read-out: Glutathione S-transferase M3 (GSTM3), GSTM3 (gene 2947); test: LTEA_HepaRG_GSTM3: Life Technologies and Expression Analysis (LTEA) Assay for Glutathione S-transferase M3 (GSTM3) using HepaRG (AID 2283501)
Outline: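 GSTM3 transcript levels came from Fluidigm TaqMan qRT-PCR normalized to three housekeeping genes, fitted in both directions against DMSO. HepaRG cultures received chemicals for 48 h in serum-free induction medium (0.5% DMSO), 8 half-log concentrations up to 100 uM, duplicate.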

[8] = read-out: Heat shock 70 kDa protein 1 (HSPA1A), gene 3303; test: LTEA_HepaRG_HSPA1A: Life Technologies and Expression Analysis (LTEA) Assay for Heat shock 70 kDa protein 1 (HSPA1A) using HepaRG (AID 2283502)
Outline: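 Cells were plated and cultured for 48 h, then switched to serum-free induction medium. Chemicals were added at eight half-log concentrations up to 100 uM for 48 h. RNA was then isolated and HSPA1A measured by qRT-PCR with bidirectional curve fitting against DMSO.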

[9] = read-out: Hypoxia-inducible factor 1-alpha (Homo sapiens) (UniProt Q16665); test: LTEA_HepaRG_HIF1A: Life Technologies and Expression Analysis (LTEA) Assay for Hypoxia-inducible factor 1 (HIF1A) Trancription factor using HepaRG (AID 2283503)
Outline: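 HIF1A transcript level read by qRT-PCR (ACTB, GAPDH, POLR2A normalization) after 48 h chemical exposure of HepaRG cultures. Eight half-log concentrations, top 100 uM, 0.5% DMSO vehicle, duplicates; bidirectional curve fit against DMSO baseline.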

[10] = read-out: 3-Hydroxy-3-Methylglutaryl-CoA Synthase 2 (HMGCS2), HMGCS2 (gene 3158); test: LTEA_HepaRG_HMGCS2: Life Technologies and Expression Analysis (LTEA) Assay for 3-Hydroxy-3-Methylglutaryl-CoA Synthase 2 (HMGCS2) using HepaRG (AID 2283504)
Outline: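 Readout is HMGCS2 transcript by qRT-PCR, housekeeping-normalised (ACTB/GAPDH/POLR2A) and fitted bidirectionally against 0.5% DMSO. Differentiated HepaRG cells received chemicals 48 h, duplicate wells, eight half-log concentrations topping at 100 uM.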

HGF (gene 3082) = test: LTEA_HepaRG_HGF: Life Technologies and Expression Analysis (LTEA) Assay for Hepatocyte Growth Facto (HGF) using HepaRG (AID 2283505)
Outline: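 HGF transcript was quantified by TaqMan qRT-PCR against three housekeeping genes after 48 h treatment of HepaRG cells. Exposure ran in duplicate over eight half-log steps topping at 100 uM in 0.5% DMSO vehicle.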

[11] = read-out: Insulin Like Growth Factor 1 (IGF1), IGF1 (gene 3479); test: LTEA_HepaRG_IGF1: Life Technologies and Expression Analysis (LTEA) Assay for Insulin Like Growth Factor 1 (IGF1) using HepaRG (AID 2283506)
Outline: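 Cells are thawed, plated and cultured 48 h, then exposed in duplicate to chemical (highest 100 uM, half-log steps, 0.5% DMSO) for another 48 h. Total RNA is analysed by Fluidigm qRT-PCR for IGF1 expression relative to vehicle.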

[12] = read-out: Intercellular Adhesion Molecule 1 (ICAM1), ICAM1 (gene 3383); test: LTEA_HepaRG_ICAM1: Life Technologies and Expression Analysis (LTEA) Assay for Intercellular Adhesion Molecule 1 (ICAM1) using HepaRG (AID 2283507)
Outline: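 ICAM1 transcript levels measured by qRT-PCR, normalized to three housekeeping genes (ACTB, GAPDH, POLR2A), after 48 h chemical exposure of HepaRG cells. Duplicate eight-point half-log series from 100 uM in 0.5% DMSO; gain or loss fitted against vehicle.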

[13] = read-out: Insulin-like growth factor-binding protein 1 (IGFBP1), IGFBP1 (gene 3484); test: LTEA_HepaRG_IGFBP1: Life Technologies and Expression Analysis (LTEA) Assay for Insulin-like growth factor-binding protein 1 (IGFBP1) using HepaRG (AID 2283508)
Outline: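 Read-out is qRT-PCR transcript level normalized to three housekeeping genes, fitted in both directions against 0.5% DMSO. Differentiated HepaRG cells received eight half-log concentrations (top 100 uM) in duplicate for 48 h in serum-free induction medium.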

[14] = read-out: Interleukin 6 Receptor (IL6R), IL6R (gene 3570); test: LTEA_HepaRG_IL6R: Life Technologies and Expression Analysis (LTEA) Assay for Interleukin 6 Receptor (IL6R) using HepaRG (AID 2283510)
Outline: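 Cells were thawed, plated and cultured 48 h, then medium was changed to serum-free induction medium. Chemicals were added in duplicate (100 uM top, half-log steps, 0.5% DMSO) for 48 h. Lysates were analyzed by qRT-PCR for IL6R expression.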

[15] = read-out: Potassium channel subfamily K member 1 (KCNK1), KCNK1 (gene 3775); test: LTEA_HepaRG_KCNK1: Life Technologies and Expression Analysis (LTEA) Assay for Potassium channel subfamily K member 1 (KCNK1) using HepaRG (AID 2283511)
Outline: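 HepaRG, 48 h exposure, 8-pt half-log series top 100 uM, 0.5% DMSO vehicle, duplicates. Readout: KCNK1 transcript by qRT-PCR (Fluidigm array), housekeeping-normalized; bidirectional curve fit relative to DMSO baseline.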

[16] = read-out: Lipase C (LIPC), LIPC (gene 3990); test: LTEA_HepaRG_LIPC: Life Technologies and Expression Analysis (LTEA) Assay for Lipase C (LIPC) using HepaRG (AID 2283514)
Outline: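 HepaRG, 48 h exposure, 8-pt half-log series from 100 uM in 0.5% DMSO, duplicates. Readout: LIPC mRNA by Fluidigm qRT-PCR, housekeeping-normalized (ACTB/GAPDH/POLR2A). Gain or loss fitted bidirectionally against DMSO baseline.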

[17] = read-out: Interleukin 6 (IL6), IL6 (gene 3569); test: LTEA_HepaRG_IL6: Life Technologies and Expression Analysis (LTEA) Assay for Interleukin 6 (IL6) using HepaRG (AID 2283509)
Outline: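 qRT-PCR read-out of IL6 transcript, normalized to three housekeeping genes, after 48 h chemical exposure of HepaRG cells; 8-point half-log series, top 100 uM, 0.5% DMSO vehicle. Bidirectional curve fitting against DMSO baseline.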

[18] = read-out: Keratin 19 (KRT19), KRT19 (gene 3880); test: LTEA_HepaRG_KRT19: Life Technologies and Expression Analysis (LTEA) Assay for Keratin 19 (KRT19) using HepaRG (AID 2283512)
Outline: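 KRT19 transcript measured by TaqMan qRT-PCR, referenced to three housekeeping genes, after HepaRG cells received test chemicals for 48 h. Eight half-log concentrations, top 100 uM, 0.5% DMSO vehicle; increases and decreases both fitted.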

[19] = read-out: JUN Transcription Factor, JUN (gene 3725); test: LTEA_HepaRG_JUN: Life Technologies and Expression Analysis (LTEA) Assay for JUN Transcription Factor using HepaRG (AID 2283513)
Outline: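 Read-out is JUN transcript level by TaqMan qRT-PCR, normalized to ACTB, GAPDH and POLR2A, after 48 h chemical treatment of HepaRG cells. Concentration-response spanned eight half-log points up to 100 uM in 0.5% DMSO.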

Measured: outcome

Sequence of Hypoxia-inducible factor 1-alpha (Homo sapiens) (Q16665 whole entry, looked up): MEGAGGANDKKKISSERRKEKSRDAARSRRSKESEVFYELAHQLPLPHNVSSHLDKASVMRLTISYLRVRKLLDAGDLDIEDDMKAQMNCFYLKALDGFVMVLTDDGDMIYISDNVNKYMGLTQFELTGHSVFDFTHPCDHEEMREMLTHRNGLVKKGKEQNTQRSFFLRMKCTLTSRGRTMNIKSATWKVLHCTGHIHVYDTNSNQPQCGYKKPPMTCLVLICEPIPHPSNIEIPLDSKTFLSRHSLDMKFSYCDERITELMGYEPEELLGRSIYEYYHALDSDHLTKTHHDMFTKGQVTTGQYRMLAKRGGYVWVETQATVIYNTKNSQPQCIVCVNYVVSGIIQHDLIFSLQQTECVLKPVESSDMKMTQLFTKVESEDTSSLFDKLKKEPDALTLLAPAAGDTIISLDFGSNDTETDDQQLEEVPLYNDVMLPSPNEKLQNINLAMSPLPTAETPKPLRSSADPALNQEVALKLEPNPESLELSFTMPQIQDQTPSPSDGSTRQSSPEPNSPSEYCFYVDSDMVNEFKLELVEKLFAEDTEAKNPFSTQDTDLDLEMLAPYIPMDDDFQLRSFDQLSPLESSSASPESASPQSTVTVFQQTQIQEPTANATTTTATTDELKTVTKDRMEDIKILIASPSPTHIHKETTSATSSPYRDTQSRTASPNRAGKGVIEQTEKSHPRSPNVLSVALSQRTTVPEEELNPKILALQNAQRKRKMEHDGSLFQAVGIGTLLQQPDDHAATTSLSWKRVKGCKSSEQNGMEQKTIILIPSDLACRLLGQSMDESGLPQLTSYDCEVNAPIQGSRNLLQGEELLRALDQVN

Cc1cc(C)c(O)c(C)c1
not listed: [17] | [18] | [19]
inactive: all other assays above

CN(C)C=O
not listed: [5] | [19]
inactive: all other assays above

CCCOc1sc(C(=O)N2CCC(c3cc(CN)ccc3F)CC2)c(C)c1Br
not listed: [17] | [18]
inactive: all other assays above
